Results on 55 sequences are retold here after publication PMC7819943, “Rice protein-binding microarrays: a tool to detect cis-acting elements near promoter regions in rice”.

The full ranking holds about 39,000 sequences; the median of “fluorescence intensity (a.u.)” is about 4,300, and the highest 2% start at about 39,000. This is one part of a sample in which the highest values are shown more often than they occur.

The assay concerns the target T1, OsSMF1 (Oryza sativa, UniProt Q6ZLB0 1-436).
T1 sequence: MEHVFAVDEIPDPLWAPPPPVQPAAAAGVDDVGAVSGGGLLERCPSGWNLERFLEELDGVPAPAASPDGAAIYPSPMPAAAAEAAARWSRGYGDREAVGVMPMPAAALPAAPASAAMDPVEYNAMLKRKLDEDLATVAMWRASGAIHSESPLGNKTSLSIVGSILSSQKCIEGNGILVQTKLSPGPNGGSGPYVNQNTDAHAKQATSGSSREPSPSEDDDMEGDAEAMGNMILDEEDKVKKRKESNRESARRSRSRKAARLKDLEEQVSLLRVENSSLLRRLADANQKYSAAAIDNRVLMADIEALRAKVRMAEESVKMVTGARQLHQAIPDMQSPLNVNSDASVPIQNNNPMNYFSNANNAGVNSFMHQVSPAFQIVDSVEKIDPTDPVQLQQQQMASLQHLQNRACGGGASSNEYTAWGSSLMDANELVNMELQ
Kind of assay: protein-binding microarray (RPBM); PBS, 2% BSA, 51.3 ng/ul salmon testes DNA, 50 uM zinc acetate, 200 nM TF, 25 C, 1 h; high values mean tight binding. The following applies: protein: recombinant; tags: N-terminal polyhistidine and DsRed monomer fusion (pET32a); chain copies: 2; label: CyDye5-dUTP incorporated in the synthesized complementary strand; 3' TTTTT single-stranded linker to array surface; dsDNA, one strand shown. In outline: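 Transcription factors were made in E. coli BL21-CodonPlus as N-terminal fusions to a polyhistidine tag and DsRed, then purified on Ni–NTA. After primer extension with Cy5-dUTP and blocking with 2% BSA, a custom Agilent array was exposed for 1 h at 25 °C to 200 nM protein in PBS, 2% BSA, salmon testes DNA and 50 µM zinc acetate. Washed arrays were scanned on an Axon 4000B, and the binding signal is per-feature fluorescence intensity in arbitrary units.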
For “CCACACACTTATGAACACGAGTACAGCCGATGCCCTATAACGGAGTCACCTAGTGCAG”, the binding signal is 3390 fluorescence intensity (a.u.).

As for “GTCTTTCCGAGTGGTGGCGGCGGTGGCTGATCTGCTTGTGCGGAGTCACCTAGTGCAG”, the binding signal was 3420 fluorescence intensity (a.u.).

Regarding “GTCAGCGCCAACTTACTTGGCGCTGAGGTTGTGCACCTCACGGAGTCACCTAGTGCAG”, the binding signal was 3160 fluorescence intensity (a.u.).

In the case of “CGTAGGCTCGTCGCGGCCACGTACGCCATCCCGAGCTCGGCGGAGTCACCTAGTGCAG”, the binding signal is 6280 fluorescence intensity (a.u.).

Regarding “CGCCATGGGCGAGGCGGTGAAGGGGCCAGTGGTGGTGACGCGGAGTCACCTAGTGCAG”, the binding signal is 4250 fluorescence intensity (a.u.).

As for “ACGTTTACTCCCAGTACACACAAGACACTACTAGCTTAGACGGAGTCACCTAGTGCAG”, the binding signal was 3420 fluorescence intensity (a.u.).

As for “CGGCGGCTTCTTGTTGGTGACGCCGCACGGCATGGTTGATCGGAGTCACCTAGTGCAG”, the binding signal is 5370 fluorescence intensity (a.u.).

In the case of “CACGTAAGCGTCACGTCAATGCCACGTGGGACGGTGACCTCGGAGTCACCTAGTGCAG”, the binding signal was 27900 fluorescence intensity (a.u.).

As for “TCTGAGTTACTTCCAAGTTGACTAGTTACCTCTTACTACCCGGAGTCACCTAGTGCAG”, the binding signal is 3260 fluorescence intensity (a.u.).

Regarding “TTGGGCGGCGGTGCGGGGAGGCTGAGGGGCGGCGCCGGCGCGGAGTCACCTAGTGCAG”, the binding signal was 3580 fluorescence intensity (a.u.).

Consider “CTAGAGGAAGTGGGGAAGCCGACGACCCCACGTCTCGCCACGGAGTCACCTAGTGCAG”, for which the binding signal was 3940 fluorescence intensity (a.u.).

Take “TACTTTCAACTCTAACTTGAAAACTTTCAACTTTGACTTGCGGAGTCACCTAGTGCAG”: the binding signal is 3860 fluorescence intensity (a.u.).

As for “GACTAACAAAATCGTTGAAACTTGCGAAGTTTCTTTTGATCGGAGTCACCTAGTGCAG”, the binding signal was 64700 fluorescence intensity (a.u.).

“TAAAATAGTTTTAAAACTTTAAGTTGAAAGTAAATACTTTCGGAGTCACCTAGTGCAG”: the binding signal was 27900 fluorescence intensity (a.u.).

Consider “CCACCCACGGAGCCAGCTCACTACCACCGTTTGTCGCCTCCGGAGTCACCTAGTGCAG”, for which the binding signal was 4360 fluorescence intensity (a.u.).

Turning to “GTACTACTCCCTCCGTTTCTCCCTCCGTTTCAAAATGTTTCGGAGTCACCTAGTGCAG”, the binding signal is 3220 fluorescence intensity (a.u.).

As to “TTCTTCCTCCGTCAGTTCATCATCTCTCTGTGTGTGTTTTCGGAGTCACCTAGTGCAG”, the binding signal is 3570 fluorescence intensity (a.u.).

For “ACATGTGTTCACGCGTGTGTATCTTCTACTCCCTCCGTTTCGGAGTCACCTAGTGCAG”, the binding signal is 43200 fluorescence intensity (a.u.).

For the sequence “ATGTGACTGAAAAGTTGTGTGTGTATGACAGGTTGATGTGCGGAGTCACCTAGTGCAG”, the binding signal is 3800 fluorescence intensity (a.u.).

Take “TAAAACAAGTCATAATAAAATAAATAGTAATTAAAATTCTCGGAGTCACCTAGTGCAG”: the binding signal is 29200 fluorescence intensity (a.u.).

In the case of “GCGAGGGGCGGGGAGAGCAGCGGCGGCGGCGGAGCGCGGCCGGAGTCACCTAGTGCAG”, the binding signal was 39200 fluorescence intensity (a.u.).

For “CCGTTACATTGTTCCAATTTTAATTAAACTTCCAATTTTACGGAGTCACCTAGTGCAG”, the binding signal is 30600 fluorescence intensity (a.u.).

Consider “TTGAGCAGCCTCCCTTCCCCGGCGAGCAGCCCCGCCGCCGCGGAGTCACCTAGTGCAG”, for which the binding signal is 3720 fluorescence intensity (a.u.).

For “CTAATATATTGACGTGTAATTCTTTTGTGTGTTTGTGAAACGGAGTCACCTAGTGCAG”, the binding signal is 6530 fluorescence intensity (a.u.).

Turning to “TCATCATCAAGACTGAGTCACTGACACGTGTGCACCTATGCGGAGTCACCTAGTGCAG”, the binding signal is 27900 fluorescence intensity (a.u.).

For the sequence “CTTTTCCCCGACTAAACACACCCATACTGTCAAAAGGTAACGGAGTCACCTAGTGCAG”, the binding signal is 26800 fluorescence intensity (a.u.).

For “GTGAGAGAAGCCGCCTTGGATGATGTCAACCATGGTGGCGCGGAGTCACCTAGTGCAG”, the binding signal was 6930 fluorescence intensity (a.u.).

Take “CAGTGACTCCTCTCCTACGTAGGCGCCACGTCAGCAAAACCGGAGTCACCTAGTGCAG”: the binding signal was 20900 fluorescence intensity (a.u.).

As for “TCCTCCTTCCTTCCACCTCACCCCAACCCCAACCCCAACCCGGAGTCACCTAGTGCAG”, the binding signal was 4080 fluorescence intensity (a.u.).

Take “CAACAGCAGCAGCTACAACGCGGCATCCATGGCCGCCGCGCGGAGTCACCTAGTGCAG”: the binding signal is 53300 fluorescence intensity (a.u.).

Turning to “TACAGCGTCATTGCAAGAATGGTGACGGGGTTTGAGGTTGCGGAGTCACCTAGTGCAG”, the binding signal is 6110 fluorescence intensity (a.u.).

On to “AAGGTGAGGTTGGTCAACATTTGTCATCAAATTTTGATCACGGAGTCACCTAGTGCAG”, for which the binding signal is 3400 fluorescence intensity (a.u.).

As to “GTAATAATAGATTATATTCAATTAATTAATTATTTATTATCGGAGTCACCTAGTGCAG”, the binding signal was 17400 fluorescence intensity (a.u.).

Take “GCCTTCTTCCTCGCCTGCGGCCGTCTCCGCCACCTCGACCCGGAGTCACCTAGTGCAG”: the binding signal was 4040 fluorescence intensity (a.u.).

For the sequence “CTCCGTGATCGTCATGTCAAGACGCAAAATAAAGAGCAATCGGAGTCACCTAGTGCAG”, the binding signal was 33400 fluorescence intensity (a.u.).

In the case of “TTTTAAGGGGCAAATCTTACCAACTTTTACTAGCGTGTCACGGAGTCACCTAGTGCAG”, the binding signal was 3680 fluorescence intensity (a.u.).

On to “GTGTTCCGCAGCGGCCGGGAGACGCGCCGGCTTGTCCCCTCGGAGTCACCTAGTGCAG”, for which the binding signal was 42300 fluorescence intensity (a.u.).

For the sequence “TCTGTAGTAGTCATCATCACCTAGGTGCCTACCCTTTTGACGGAGTCACCTAGTGCAG”, the binding signal is 3280 fluorescence intensity (a.u.).

For the sequence “TTTTAGGTAGAATGGTCCTGTTGGATCATCATATCAATGACGGAGTCACCTAGTGCAG”, the binding signal is 43400 fluorescence intensity (a.u.).

Regarding “AGAGAGAGCGTGGGTGGGGTGGGTGCTCTGGGTGACTGGGCGGAGTCACCTAGTGCAG”, the binding signal is 6040 fluorescence intensity (a.u.).

Regarding “AAAATATATTACTACCTCCGTTTCATATTATAAGACTTTCCGGAGTCACCTAGTGCAG”, the binding signal was 65400 fluorescence intensity (a.u.).

In the case of “TACGTTGAATATTACCCTCTTGATGACTTGACTAATTTTACGGAGTCACCTAGTGCAG”, the binding signal was 3880 fluorescence intensity (a.u.).

Regarding “TGCAACCACCACCACCACGTCCCAAACTCGCACGTTTCTCCGGAGTCACCTAGTGCAG”, the binding signal was 4090 fluorescence intensity (a.u.).

In the case of “TATAATGTTTGGGTGCGTTTAATTCTATTTGAATTACACTCGGAGTCACCTAGTGCAG”, the binding signal is 48000 fluorescence intensity (a.u.).

With “CTCCTCCTCCGGCCACGTCGACGTCGCACCAACCGCCGCCCGGAGTCACCTAGTGCAG”, the binding signal was 14700 fluorescence intensity (a.u.).

As to “GCAATCCCACGTTATCCATCACCCCACCGGGGAAGCCCAACGGAGTCACCTAGTGCAG”, the binding signal was 3310 fluorescence intensity (a.u.).

“GCGCGCGCGTTCTCTAATCGAAGTCGATAGGATAGGAGGACGGAGTCACCTAGTGCAG”: the binding signal was 36900 fluorescence intensity (a.u.).

Regarding “AAGATCATCACAATTCATCACTCACAACCACATCACATCCCGGAGTCACCTAGTGCAG”, the binding signal was 3260 fluorescence intensity (a.u.).

In the case of “CATATATGGACAGGCAACGGCATGTCGTGTTCGTACAAATCGGAGTCACCTAGTGCAG”, the binding signal was 3190 fluorescence intensity (a.u.).

Consider “CCATTCCCAAAAGCAAAGCGAACCTAAGCTCGCTTCGTCTCGGAGTCACCTAGTGCAG”, for which the binding signal is 21000 fluorescence intensity (a.u.).

Regarding “GCGGGCGCACGGGTGGGTGGTGTTCTGGGGCGGAGGCAGCCGGAGTCACCTAGTGCAG”, the binding signal was 3310 fluorescence intensity (a.u.).

“TCCCCTTCACCGCAACTTCGGCGAAGTCAAGAAGGAGTAGCGGAGTCACCTAGTGCAG”: the binding signal is 43800 fluorescence intensity (a.u.).

With “AAACTTATTTGGCCATGGTGTCATCGGGGTTGGCGTTTAGCGGAGTCACCTAGTGCAG”, the binding signal was 3860 fluorescence intensity (a.u.).

For the sequence “AACCATAATGTTTGTGACACATTAAGGGCCTGTTCACTTTCGGAGTCACCTAGTGCAG”, the binding signal was 3660 fluorescence intensity (a.u.).

As for “TTTTCATAAATGCTCCTTTGAAACAAATGATTTTACCCTACGGAGTCACCTAGTGCAG”, the binding signal is 43000 fluorescence intensity (a.u.).
